# Results reported in PubChem BioAssay (Tox21).
# “And” between values parts separate entries of the source, which are not always exact repeats. Equal values may be shown once. Inconclusive results are not listed. Where a call stands in place of a potency, no number is given. Where a structure was tested more than once in an assay, its records may differ in their call. The source made the active and inactive calls. Unless noted, calls follow the shape of the dose curve; as a rule, active = well fitted curve in the direction sought with a large enough effect in the repeat runs; inconclusive = weak or mixed curves; inactive = no such curve, though single readings can be large; an effect the other way counts as inactive or inconclusive.
# Experiments:
# [1] = qHTS assay to identify small molecule agonists of the estrogen receptor alpha (ER-alpha) signaling pathway in the presence of an antagonist - cell viability counter screen (AID 1259386);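 also: cells exposed to compounds for 22 h at 37 °C before the viability read; nearly all actives have a fitted effect of over 30% in size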; also: potency is read from the fitted curve at half-maximal effect; as to activity change, negative = cytotoxicity: series mostly up to about 92 µM
# Summary of the method: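 Viability counter screen using VM7Luc4E2 (full-length ER-alpha, four ERE-luciferase). The cells were treated with compounds alongside ICI-182,780 10.0nM for 22hr, and live-cell protease fluorescence was quantified with CellTiter-Fluor.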
# [2] = target: Progesterone receptor (Homo sapiens) (UniProt P06401); experiment: qHTS assay to identify small molecule agonists of the progesterone receptor (PR) signaling pathway (AID 1346784; calls by dose curve; also: nearly all actives have a fitted effect of over 30% in size)
# Progesterone receptor (Homo sapiens), sequence (P06401 whole entry, looked up): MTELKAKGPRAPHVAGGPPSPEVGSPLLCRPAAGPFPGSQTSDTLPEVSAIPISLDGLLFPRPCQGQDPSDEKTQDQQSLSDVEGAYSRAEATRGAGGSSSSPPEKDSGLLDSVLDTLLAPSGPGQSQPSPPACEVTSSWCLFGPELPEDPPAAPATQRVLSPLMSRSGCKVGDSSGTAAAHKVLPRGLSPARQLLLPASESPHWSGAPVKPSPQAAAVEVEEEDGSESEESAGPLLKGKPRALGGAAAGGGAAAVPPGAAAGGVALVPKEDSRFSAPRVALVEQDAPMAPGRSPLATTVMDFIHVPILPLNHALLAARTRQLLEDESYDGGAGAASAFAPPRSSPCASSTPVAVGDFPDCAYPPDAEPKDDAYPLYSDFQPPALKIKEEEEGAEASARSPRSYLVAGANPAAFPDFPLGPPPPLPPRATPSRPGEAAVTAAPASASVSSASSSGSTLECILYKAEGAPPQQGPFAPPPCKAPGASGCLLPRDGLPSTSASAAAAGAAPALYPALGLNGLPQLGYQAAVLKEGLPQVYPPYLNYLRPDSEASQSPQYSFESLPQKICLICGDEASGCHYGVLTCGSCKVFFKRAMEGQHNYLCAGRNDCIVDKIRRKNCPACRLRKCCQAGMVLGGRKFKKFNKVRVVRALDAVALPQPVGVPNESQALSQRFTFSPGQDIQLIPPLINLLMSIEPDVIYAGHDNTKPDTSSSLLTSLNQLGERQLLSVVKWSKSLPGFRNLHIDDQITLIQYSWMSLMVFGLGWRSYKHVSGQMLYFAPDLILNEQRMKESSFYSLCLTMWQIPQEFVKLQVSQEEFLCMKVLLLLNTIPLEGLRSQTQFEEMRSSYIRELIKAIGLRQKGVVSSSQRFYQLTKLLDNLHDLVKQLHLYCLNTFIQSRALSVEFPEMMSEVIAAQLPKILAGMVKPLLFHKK
# Summary of the method: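 Beta-lactamase reporter read-out: after 16 hr compound treatment at 37C and a further 2 hr at room temperature with LiveBLAzer B/G FRET substrate, fluorescence was measured in PR-UAS-bla HEK 293T cells grown in 2% charcoal-stripped serum.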
# [3] = target: Progesterone receptor (Homo sapiens) (UniProt P06401); experiment: qHTS assay to identify small molecule antagonists of the progesterone receptor (PR) signaling pathway (AID 1346795; active = well fitted inhibition curve with a large enough effect in the signal ratio in the repeat runs, not every such curve was filed as active; the % refers to the signal ratio; also: potency is read from the fitted curve at half-maximal effect)
# Summary of the method: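 Read-out is fluorescence from the LiveBLAzer B/G FRET substrate, cleaved by a UAS-controlled beta-lactamase in PR-UAS-bla HEK293T cells after 16 hr exposure to compound plus 1 nM promegestone (final), followed by 2 hr at room temperature.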
# [4] = qHTS assay to identify small molecule antagonists of the progesterone receptor (PR) signaling pathway - cell viability counter screen (AID 1346798);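 also: HEK293T PR-UAS-bla cells stimulated with the agonist R5020; series mostly up to about 92 µM; nearly all actives have a fitted effect of over 50% in size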
# Summary of the method: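 HEK293T PR-UAS-bla, 2% charcoal-stripped FBS; 4 hr pre-plate; cpd + R5020, 16 h 37C; LiveBLAzer read first; then CellTiter-Glo 30 min RT, luminescence.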
# [5] = qHTS assay to identify small molecule agonists of the progesterone receptor (PR) signaling pathway - cell viability counter screen (AID 1346799; calls by dose curve; also: nearly all actives have a fitted effect of over 45% in size)
# Summary of the method: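 Luminescence from CellTiter-Glo, added after the beta-lactamase FRET read in the same wells, gave cytotoxicity in PR-UAS-bla HEK293T cells treated with compounds for 16 hr at 37C.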
# [6] = qHTS assay to identify small molecule antagonists of the TGF-beta/Smad signaling pathway - cell viability counter screen (AID 1346824); also: nearly all actives have a fitted effect of over 50% in size
# Summary of the method: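 Cytotoxicity counter-screen run in the same wells as the beta-lactamase Smad reporter read: CellTiter-Glo luminescence after 30 min at room temperature. HEK 293T SBE-bla cells had 5 hr compound exposure at 37 C with TGF-beta1 (0.25 ng/mL stock).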
# [7] = qHTS assay to identify small molecule agonists of the TGF-beta/Smad signaling pathway - cell viability counter screen (AID 1346829); also: top concentration of the series differs between compounds; nearly all actives have a fitted effect of over 45% in size
# Summary of the method: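 After overnight seating at 37 C and 5% CO2, reporter cells got compounds for 5 hr and FRET substrate for 2 hr; cell viability then came from CellTiter-Glo luminescence.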
# [8] = qHTS assay to identify small molecule agonists of the TGF-beta/Smad signaling pathway (AID 1346859; active = well fitted activation curve with a large enough effect in the signal ratio in the repeat runs, not every such curve was filed as active; the % refers to the signal ratio; also: series mostly up to about 77 µM)
# Summary of the method: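 SBE-bla HEK 293T, 4,000 cells/well, plated o/n; cpd in DMSO, 5 hr, 37 C/5% CO2; B/G FRET substrate 2 hr RT; ex 405, em 460/530 nm.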
# [9] = target: Thyrotropin-releasing hormone receptor (Homo sapiens) (UniProt P34981); experiment: qHTS assay to identify small molecule antagonists of the thyrotropin-releasing hormone receptor (TRHR) signaling pathway (AID 1346877; active = well fitted inhibition curve with a large enough effect in the repeat runs, not every such curve was filed as active; also: series mostly up to about 51 µM)
# Thyrotropin-releasing hormone receptor (Homo sapiens), sequence (P34981 whole entry, looked up): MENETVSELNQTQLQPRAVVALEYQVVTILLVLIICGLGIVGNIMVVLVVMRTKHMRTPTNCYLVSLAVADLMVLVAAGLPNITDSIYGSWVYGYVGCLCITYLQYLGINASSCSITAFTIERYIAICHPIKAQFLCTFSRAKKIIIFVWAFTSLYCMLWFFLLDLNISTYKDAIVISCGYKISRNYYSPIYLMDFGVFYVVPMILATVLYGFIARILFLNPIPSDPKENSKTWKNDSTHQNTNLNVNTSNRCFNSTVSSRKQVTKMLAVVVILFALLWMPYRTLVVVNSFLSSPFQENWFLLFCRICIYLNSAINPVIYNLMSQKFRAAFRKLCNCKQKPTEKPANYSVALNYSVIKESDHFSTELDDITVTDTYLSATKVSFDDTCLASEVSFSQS
# Summary of the method: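 Following an 18 h incubation at 37 °C and a 2 h calcium dye load, TRHR-HEK293 cells were exposed to compound (5 min, room temperature) and challenged with TRH, 1 nM final.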
# [10] = target: Thyrotropin-releasing hormone receptor (Homo sapiens) (UniProt P34981); experiment: qHTS assay to identify small molecule agonists of the thyrotropin-releasing hormone receptor (TRHR) signaling pathway (AID 1346891; calls by dose curve; also: series mostly up to about 58 µM)
# Summary of the method: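 Intracellular calcium rise, read as fluorescence every second for 3 min, served as the agonist signal in dye-loaded HEK293 cells expressing TRHR; each compound ran at 15 concentrations in triplicate.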
# [11] = Caspase-3/7 induction in HepG2 cells by small molecules, qHTS assay (AID 1346978); also: nearly all actives have a fitted effect of over 15% in size
# Summary of the method: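 Caspase-3/7 induction was measured by Caspase-Glo 3/7 luminescence (30 min, room temperature) after a 17 hr compound exposure of wild-type HepG2 cells seeded at 2,000 per well and pre-incubated 5 hr.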
# [12] = Caspase-3/7 induction in CHO-K1 cells by small molecules, qHTS cell viability counter screen (AID 1346979); also: nearly all actives have a fitted effect of over 35% in size; also: potency is read from the fitted curve at half-maximal effect
# Summary of the method: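 Cells (CHO-K1, wild type) are plated at 1,500 per well and incubated 5hr. Test compounds in DMSO are then pinned in, followed by 16hr at 37C and 5% CO2. Viability is read by CellTiter-Fluor fluorescence after 1hr.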
# [13] = Caspase-3/7 induction in CHO-K1 cells by small molecules, qHTS assay (AID 1346980); also: nearly all actives have a fitted effect of over 15% in size
# Summary of the method: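 Luminescent Caspase-Glo 3/7 read (30min, room temperature) quantified apoptosis induction. Cells were wild-type CHO-K1, treated with compound for 17hr at 37 C and 5% CO2.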
# [14] = target: Nuclear receptor subfamily 1 group I member 2 (Homo sapiens) (UniProt O75469); experiment: Human pregnane X receptor (PXR) small molecule agonists, qHTS assay (AID 1346982); also: nearly all actives have a fitted effect of over 35% in size; also: potency is read from the fitted curve at half-maximal effect
# Nuclear receptor subfamily 1 group I member 2 (Homo sapiens), sequence (O75469 whole entry, looked up): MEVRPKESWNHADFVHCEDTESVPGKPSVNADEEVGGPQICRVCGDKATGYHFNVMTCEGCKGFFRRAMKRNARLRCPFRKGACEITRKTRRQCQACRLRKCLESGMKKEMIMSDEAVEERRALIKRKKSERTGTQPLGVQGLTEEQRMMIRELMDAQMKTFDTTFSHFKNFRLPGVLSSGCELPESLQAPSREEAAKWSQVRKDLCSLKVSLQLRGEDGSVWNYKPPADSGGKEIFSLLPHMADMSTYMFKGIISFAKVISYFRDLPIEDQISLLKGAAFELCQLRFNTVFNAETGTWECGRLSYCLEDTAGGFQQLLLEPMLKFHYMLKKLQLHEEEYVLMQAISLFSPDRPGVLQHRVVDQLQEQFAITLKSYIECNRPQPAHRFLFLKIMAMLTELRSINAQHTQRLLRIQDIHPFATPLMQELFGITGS
# Summary of the method: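 Compound-induced hPXR transactivation of a CYP3A4 luciferase reporter was scored in HepG2 PXR-Luc cells over 24 hr at 37 C, 5% CO2, by luminescence.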
# [15] = target: Nuclear receptor subfamily 1 group I member 2 (Rattus norvegicus) (UniProt Q9R1A7); experiment: Rat pregnane X receptor (rPXR) activation by small molecules, qHTS assay (AID 1346983); conditions: rPXR luciferase reporter cells, One-Glo luminescence, 24 h; stronger effect = higher value; also: nearly all actives have a fitted effect of over 20% in size
# Nuclear receptor subfamily 1 group I member 2 (Rattus norvegicus), sequence (Q9R1A7 whole entry, looked up): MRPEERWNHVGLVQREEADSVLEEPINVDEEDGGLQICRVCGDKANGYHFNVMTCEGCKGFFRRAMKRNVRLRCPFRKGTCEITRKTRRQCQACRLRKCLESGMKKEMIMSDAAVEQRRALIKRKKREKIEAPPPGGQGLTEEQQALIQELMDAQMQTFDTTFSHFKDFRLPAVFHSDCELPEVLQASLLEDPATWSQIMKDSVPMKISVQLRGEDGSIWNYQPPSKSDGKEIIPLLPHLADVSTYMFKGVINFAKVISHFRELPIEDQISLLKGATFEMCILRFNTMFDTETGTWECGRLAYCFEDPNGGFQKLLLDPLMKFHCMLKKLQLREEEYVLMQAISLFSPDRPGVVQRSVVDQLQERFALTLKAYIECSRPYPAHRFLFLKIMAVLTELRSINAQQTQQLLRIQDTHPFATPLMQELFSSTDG
# Summary of the method: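 Luminescent readout (One-Glo luciferase, 30 min room temperature) followed 24 hr compound treatment at 37 C of rPXR cells plated 2,000 per well and preincubated 5hr; qHTS format with compounds delivered in DMSO.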
# [16] = target: Nuclear receptor subfamily 1 group I member 2 (Homo sapiens) (UniProt O75469); experiment: CYP3A4 induction through human pregnane X receptor (PXR) by small molecules, qHTS assay (AID 1346984); also: nearly all actives have a fitted effect of over 40% in size
# Summary of the method: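 Readings come from a luciferase reporter: DPX-2 cells, which are HepG2 cotransfected with PXR and a CYP3A4-promoter construct, were exposed to test compounds for 24 h at 37C before One-Glo detection.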
# [17] = target: Nuclear receptor subfamily 1 group I member 2 (Homo sapiens) (UniProt O75469); experiment: Human pregnane X receptor (PXR) activation by small molecules, qHTS assay (AID 1346985); also: nearly all actives have a fitted effect of over 40% in size; also: potency is read from the fitted curve at half-maximal effect
# Summary of the method: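 DPX-2 cells (HepG2 co-transfected with a PXR response element and a CYP3A4-promoter luciferase construct) were seeded at 2,000 per well, rested 5 hr at 37C, then exposed to DMSO-dissolved compounds for 24 hr. Activation was read as luciferase luminescence.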
# [18] = target: Acetylcholinesterase (Homo sapiens) (UniProt P22303); experiment: Acetylcholinesterase (AChE) small molecule antagonists: colormetric cell-based qHTS assay (AID 1347395; calls by dose curve; also: nearly all actives have a fitted effect of over 30% in size; also: potency is read from the fitted curve at half-maximal effect)
# Acetylcholinesterase (Homo sapiens), sequence (P22303 whole entry, looked up): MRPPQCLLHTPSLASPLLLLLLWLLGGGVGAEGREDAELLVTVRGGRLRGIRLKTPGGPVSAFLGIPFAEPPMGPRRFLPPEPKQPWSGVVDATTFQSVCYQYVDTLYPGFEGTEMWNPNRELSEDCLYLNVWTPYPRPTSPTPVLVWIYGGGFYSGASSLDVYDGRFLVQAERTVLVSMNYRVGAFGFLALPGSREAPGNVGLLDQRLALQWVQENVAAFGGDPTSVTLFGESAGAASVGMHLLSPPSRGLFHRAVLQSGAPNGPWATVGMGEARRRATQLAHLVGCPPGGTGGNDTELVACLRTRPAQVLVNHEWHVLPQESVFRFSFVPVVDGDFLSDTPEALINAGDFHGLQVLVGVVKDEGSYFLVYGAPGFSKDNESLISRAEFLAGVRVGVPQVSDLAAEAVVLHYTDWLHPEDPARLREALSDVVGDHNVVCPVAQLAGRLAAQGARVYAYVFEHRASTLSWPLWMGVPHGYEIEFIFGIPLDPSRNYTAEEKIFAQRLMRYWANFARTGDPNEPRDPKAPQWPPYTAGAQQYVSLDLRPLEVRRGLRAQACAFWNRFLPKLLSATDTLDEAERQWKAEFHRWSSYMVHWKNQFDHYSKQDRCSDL
# Summary of the method: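 Colorimetric read-out: DTNB detects thiocholine released when cellular AChE in SH-SY5Y cells hydrolyses acetylthiocholine. Cells attached overnight, received compound for 30 min at 37 C, then substrate mix for 90 min at 37 C.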
# [19] = Human pregnane X receptor (PXR) small molecule agonists, qHTS cell viability counter screen (AID 1346977); also: nearly all actives have a fitted effect of over 50% in size; also: potency is read from the fitted curve at half-maximal effect
# Summary of the method: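 PXR-Luc HepG2, 2,000 cells/well, 5% charcoal-stripped FBS; 5hr settle; cpd 24hr, 37C/5% CO2; CellTiter-Fluor at 23hr, read 1hr later (fluorescence).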
# [20] = Caspase-3/7 induction in HepG2 cells by small molecules, qHTS cell viability counter screen (AID 1346981); also: nearly all actives have a fitted effect of over 30% in size; also: potency is read from the fitted curve at half-maximal effect; as to activity change, negative = cytotoxicity: series mostly up to about 92 µM
# Summary of the method: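 Viability determined by CellTiter-Fluor fluorescence in HepG2 wells also used for the luminescent Caspase-Glo 3/7 read. Compounds were present for 16 hr at 37 C, 5% CO2 before reagent addition.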
compound,measurement,setting,value
C[N+]1(CCC(C(N)=O)(c2ccccc2)c2ccccc2)CCCCC1,Potency,[1],inactive
same,Potency,[2],inactive
same,Potency,[3],inactive
same,Potency,[4],inactive
same,Potency,[5],inactive
same,Potency,[6],inactive
same,Potency,[7],inactive
same,outcome,[8],inactive
same,Potency,[9],inactive
same,outcome,[10],inactive
same,Potency,[11],inactive
same,Potency,[12],inactive
same,Potency,[13],inactive
same,Potency,[14],inactive
same,max activation,[15],-4.99% (inactive)
same,outcome,[16],inactive
same,Potency,[17],inactive
same,Potency,[18],inactive
CCC1(CC)C(=O)NC(=O)NC1=O,Potency,[1],inactive
same,Potency,[2],inactive
same,Potency,[3],inactive
same,Potency,[4],inactive
same,Potency,[5],inactive
same,Potency,[6],inactive
same,Potency,[7],inactive
same,outcome,[8],inactive
same,outcome,[10],inactive
same,Potency,[19],inactive
same,Potency,[11],inactive
same,Potency,[12],inactive
same,Potency,[13],inactive
same,Potency,[20],inactive
same,Potency,[14],inactive
same,max activation,[15],0.212% (inactive)
same,outcome,[16],inactive
same,Potency,[17],inactive
same,Potency,[18],inactive
O=C(O)c1ccc(=O)[nH]c1,Potency,[1],inactive
same,Potency,[2],inactive
same,Potency,[3],inactive
same,Potency,[4],inactive
same,Potency,[5],inactive
same,Potency,[6],inactive
same,Potency,[7],inactive
same,outcome,[8],inactive
same,Potency,[9],inactive
same,outcome,[10],inactive
same,Potency,[19],inactive
same,Potency,[11],inactive
same,Potency,[13],inactive
same,Potency,[20],inactive
same,Potency,[14],inactive
same,Potency,[18],inactive
CCC[N+](CCC)(CCC)CCC,Potency,[1],inactive
same,Potency,[2],inactive
same,Potency,[3],inactive
same,Potency,[4],inactive
same,Potency,[5],inactive
same,Potency,[6],inactive
same,Potency,[7],inactive
same,outcome,[8],inactive
same,outcome,[10],inactive
same,Potency,[19],inactive
same,Potency,[11],inactive
same,Potency,[12],inactive
same,Potency,[13],inactive
same,Potency,[20],inactive
same,Potency,[14],inactive
CCCCCCCCCCCCN=C(N)N,"activity change, negative = cytotoxicity",[1],-1.52% [at 3.27 µM] (inactive)
same,activation,[2],2.06% [at 3.27 µM] (inactive)
same,"activity change, negative = inhibition",[3],1.76% [at 3.27 µM] (inactive)
same,"activity change, negative = cytotoxicity",[4],1.32% [at 3.27 µM] (inactive)
same,"activity change, negative = cytotoxicity",[5],0.561% [at 3.27 µM] (inactive)
same,"viability change, negative = cytotoxic",[6],-21.8% [at 2.72 µM] (inactive)
same,"activity change, negative = cytotoxicity",[7],-9.54% [at 2.72 µM] (inactive)
same,activation,[8],1.13% [at 2.72 µM] (inactive)
same,"activity, negative = inhibition",[9],1.26% [at 1.81 µM] (inactive)
same,activation,[10],0.32% [at 2.04 µM] (inactive)
same,"activity change, negative = cytotoxicity",[19],1.51% [at 3.27 µM] (inactive)
same,caspase activation,[11],-1.34% [at 3.27 µM] (inactive)
same,"activity change, negative = cytotoxicity",[12],-4.73% [at 3.27 µM] (inactive)
same,caspase-3/7 activation,[13],-1.72% [at 3.27 µM] (inactive)
same,activation,[14],13.3% [at 3.27 µM] (inactive)
same,"activity, negative = inhibition",[18],-5.91% [at 4.07 µM] (inactive)
CN1C[C@H](C(=O)N[C@]2(C)O[C@@]3(O)[C@@H]4CCCN4C(=O)[C@H](Cc4ccccc4)N3C2=O)C=C2c3cccc4[nH]cc(c34)C[C@H]21,Potency,[1],24.4 µM (active) and 20.2 µM (active)
same,Potency,[2],inactive
same,Potency,[3],48.8 µM (active) and inactive
same,Potency,[4],inactive
same,Potency,[5],inactive
same,Potency,[6],inactive
same,Potency,[7],inactive
same,outcome,[8],inactive
same,outcome,[10],inactive
same,Potency,[19],39.8 µM (active)
same,Potency,[11],inactive
same,Potency,[12],30.8 µM (active) and 18 µM (active)
same,Potency,[13],inactive
same,Potency,[20],30.8 µM (active) and 22.6 µM (active)
same,Potency,[14],2.74 µM (active) and 4.03 µM (active)
same,max activation,[15],-2.24% (inactive)
same,outcome,[16],inactive
same,Potency,[17],2.51 µM (active)
same,Potency,[18],1.01 µM (active) and 8.32 µM (active)
O=C(O)c1cc(I)cc(I)c1I,Potency,[1],inactive
same,Potency,[2],inactive
same,Potency,[3],inactive
same,Potency,[4],inactive
same,Potency,[5],inactive
same,Potency,[6],inactive
same,Potency,[7],inactive
same,outcome,[8],inactive
same,Potency,[9],inactive
same,outcome,[10],inactive
same,Potency,[19],inactive
same,Potency,[11],inactive
same,Potency,[12],inactive
same,Potency,[13],inactive
same,Potency,[20],inactive
same,Potency,[14],inactive
same,Potency,[18],inactive
